PubChem BioAssay
Activity calls are given as the source filed them.

How the values were obtained:
[1] = small molecules captured by biotinylated probe aFSTL3 – biochemical, small-molecule microarray, fluorescence 635/667, stem cell growth factor project, primary screen (AID 1064); conditions: higher = more signal;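 also: measures binding of the biotinylated anti-FSTL3 antibody to printed compounds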
[2] = binders from COS7 lysate, DM2A8 probe, primary screen, torsin A project, cell lysate, small-molecule microarray, fluorescence 635/667 (AID 1065); conditions: higher = more signal, COS7 lysate expressing mutant human TOR1A
[3] = small molecules captured by biotinylated probe aFGF2 – biochemical, small-molecule microarray, fluorescence 635/667, stem cell growth factor project, primary screen (AID 1067); conditions: higher = more signal;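 also: measures binding of biotinylated aFGF2 protein to printed compounds on slides; z-score merges feature fluorescence and signal-to-noise across triplicate slides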
[4] = small molecules captured by biotinylated probe aFGF10 – biochemical, small-molecule microarray, fluorescence 635/667, stem cell growth factor project, primary screen (AID 1071); conditions: higher = more signal;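 also: score merges 667 nm spot intensity and signal to noise from triplicate slides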
[5] = molecular target: Neurogenic locus notch homolog protein 2 (Homo sapiens) (UniProt Q04721); assay: small molecules binding Notch2 protein – biochemical, small-molecule microarray, 635 nm fluorescence, stem cell growth factors, primary screen (AID 1073); conditions: higher = more signal
Sequence of Neurogenic locus notch homolog protein 2 (Homo sapiens) (Q04721 whole entry, looked up, canonical isoform): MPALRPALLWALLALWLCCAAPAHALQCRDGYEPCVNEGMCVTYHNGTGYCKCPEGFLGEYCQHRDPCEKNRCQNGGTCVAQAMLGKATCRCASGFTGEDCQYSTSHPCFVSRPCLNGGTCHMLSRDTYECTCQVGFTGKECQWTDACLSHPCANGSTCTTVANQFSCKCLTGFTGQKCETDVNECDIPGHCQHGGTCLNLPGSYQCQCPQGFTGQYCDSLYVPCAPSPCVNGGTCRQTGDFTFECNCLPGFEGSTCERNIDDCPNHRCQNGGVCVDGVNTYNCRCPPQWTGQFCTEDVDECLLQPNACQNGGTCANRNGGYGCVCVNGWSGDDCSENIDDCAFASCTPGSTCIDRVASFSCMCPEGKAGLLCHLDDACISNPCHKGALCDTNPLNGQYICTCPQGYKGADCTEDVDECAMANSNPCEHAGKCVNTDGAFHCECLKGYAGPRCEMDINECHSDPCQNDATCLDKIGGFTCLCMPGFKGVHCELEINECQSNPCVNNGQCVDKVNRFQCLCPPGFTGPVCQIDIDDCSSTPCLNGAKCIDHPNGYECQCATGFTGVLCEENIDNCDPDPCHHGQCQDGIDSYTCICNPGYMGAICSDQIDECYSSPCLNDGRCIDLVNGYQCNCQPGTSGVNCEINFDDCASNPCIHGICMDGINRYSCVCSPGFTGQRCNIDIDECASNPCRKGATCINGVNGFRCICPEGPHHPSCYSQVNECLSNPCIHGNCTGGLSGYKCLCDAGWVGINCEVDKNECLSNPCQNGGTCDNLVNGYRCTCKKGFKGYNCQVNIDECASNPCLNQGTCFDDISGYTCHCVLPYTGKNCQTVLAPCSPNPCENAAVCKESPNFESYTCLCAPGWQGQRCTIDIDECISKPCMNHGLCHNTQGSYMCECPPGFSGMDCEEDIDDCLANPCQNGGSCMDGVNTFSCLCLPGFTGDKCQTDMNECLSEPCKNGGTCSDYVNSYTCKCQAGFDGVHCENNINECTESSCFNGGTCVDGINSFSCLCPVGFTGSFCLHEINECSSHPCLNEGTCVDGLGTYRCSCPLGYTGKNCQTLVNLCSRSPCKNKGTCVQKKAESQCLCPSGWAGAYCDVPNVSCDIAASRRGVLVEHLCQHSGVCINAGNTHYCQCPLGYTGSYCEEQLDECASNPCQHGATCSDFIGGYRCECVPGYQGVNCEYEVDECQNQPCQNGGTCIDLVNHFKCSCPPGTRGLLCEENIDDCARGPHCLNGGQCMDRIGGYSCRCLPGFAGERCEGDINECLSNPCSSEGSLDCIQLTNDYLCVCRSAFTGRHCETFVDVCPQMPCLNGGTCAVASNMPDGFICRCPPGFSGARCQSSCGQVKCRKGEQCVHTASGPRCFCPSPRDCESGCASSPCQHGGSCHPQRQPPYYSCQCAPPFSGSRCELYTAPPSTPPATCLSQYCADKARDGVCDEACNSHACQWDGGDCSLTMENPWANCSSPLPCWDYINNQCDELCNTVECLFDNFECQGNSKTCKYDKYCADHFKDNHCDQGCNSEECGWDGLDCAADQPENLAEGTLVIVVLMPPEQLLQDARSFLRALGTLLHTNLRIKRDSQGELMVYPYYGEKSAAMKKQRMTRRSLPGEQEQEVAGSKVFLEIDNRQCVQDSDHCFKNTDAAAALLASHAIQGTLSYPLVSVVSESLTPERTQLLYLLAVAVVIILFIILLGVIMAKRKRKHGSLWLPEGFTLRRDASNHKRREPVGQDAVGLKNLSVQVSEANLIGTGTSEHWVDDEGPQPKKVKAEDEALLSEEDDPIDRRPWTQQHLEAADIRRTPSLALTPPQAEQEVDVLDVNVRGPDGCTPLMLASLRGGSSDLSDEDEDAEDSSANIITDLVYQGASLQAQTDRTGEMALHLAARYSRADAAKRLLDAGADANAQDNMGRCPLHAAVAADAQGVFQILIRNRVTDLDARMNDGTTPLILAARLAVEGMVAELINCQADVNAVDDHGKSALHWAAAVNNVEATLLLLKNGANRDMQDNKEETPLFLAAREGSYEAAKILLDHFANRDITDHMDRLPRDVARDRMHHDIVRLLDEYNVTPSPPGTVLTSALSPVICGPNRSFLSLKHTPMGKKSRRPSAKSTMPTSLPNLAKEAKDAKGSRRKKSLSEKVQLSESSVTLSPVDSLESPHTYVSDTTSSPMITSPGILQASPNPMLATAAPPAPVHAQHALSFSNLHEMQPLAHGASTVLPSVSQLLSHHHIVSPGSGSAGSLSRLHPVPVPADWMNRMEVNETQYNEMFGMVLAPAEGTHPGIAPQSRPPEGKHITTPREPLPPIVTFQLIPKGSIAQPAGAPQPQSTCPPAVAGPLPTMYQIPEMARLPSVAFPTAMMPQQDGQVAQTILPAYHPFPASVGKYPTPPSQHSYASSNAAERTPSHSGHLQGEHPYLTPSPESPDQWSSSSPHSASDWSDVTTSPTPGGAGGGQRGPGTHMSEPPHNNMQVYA

[6] = molecular target: Pro-neuregulin-1, membrane-bound isoform (Homo sapiens) (UniProt Q02297); assay: small molecules binding neuregulin-1 protein – biochemical, small-molecule microarray, fluorescence 635/667, psychiatric disease protein project, primary screen (AID 1075); conditions: NRG1 binding, 635 nm fluorescence, higher = more signal;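 also: score combines 667 nm spot fluorescence with signal to noise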
[7] = test system: Neuregulin-1 EGF-like domain; assay: small molecules binding NRG1 EGF domain – biochemical, small-molecule microarray, 635 nm fluorescence, primary screen (AID 1081); conditions: higher = more signal;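 also: binding of the protein to compounds printed on small-molecule microarray slides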
[8] = FRG1 expression reporter modulators in myotubes – cell-based, C2C12 myotubes, firefly/Renilla luciferase, luminescence, FRG1 inhibition for FSHD, primary screen (AID 1084); conditions: FRG1 promoter luciferase, higher = more signal, called active from +8 up or from −8 down
[9] = small molecules captured by biotinylated probe aFST – biochemical, small-molecule microarray, fluorescence 635/667, stem cell growth factor project, primary screen (AID 1086); conditions: higher = more signal;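 also: score merges 667 nm fluorescence with signal-to-noise of each printed compound spot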
[10] = binders of probe aHhip on microarray, primary screen, stem cell growth factor project, biochemical, small-molecule microarray, fluorescence 635/667 (AID 1087); conditions: higher = more signal;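 also: score merges spot fluorescence at 667nm with spot signal to noise ratio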
[11] = test system: PRMT1 (protein arginine N-methyltransferase 1); assay: small molecules binding arginine methyltransferase PRMT1 – biochemical, small-molecule microarray, 635 nm fluorescence, primary screen (AID 1088); conditions: higher = more signal;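 also: binding of Prmt1 protein to compounds spotted on small-molecule microarray slides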
[12] = growth effects on S. cerevisiae YJM789 – YJM789 clinical isolate, OD600, 24 h, basal, primary screen (AID 1089); conditions: higher = more signal, called active from +8 up or from −8 down;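 also: growth of clinical yeast isolate S. cerevisiae YJM 789 seeded 1000 cells per well; test concentration not given here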
[13] = S. pombe growth modifiers, basal conditions – strain 972, OD600, 24 h, no modulator, primary screen (AID 1090);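 also: basal condition with compound alone and no growth modifier present; test concentration not given here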; conditions: S. pombe 972 growth, higher = more signal, called active from +8 up or from −8 down
[14] = budding yeast growth modifiers under rapamycin – strain BY4716, OD600, 96 h, primary screen (AID 1091); also: test concentration not given here; conditions: S. cerevisiae BY4716 + rapamycin, higher = more signal, called active from +8 up or from −8 down
[15] = molecular target: Torsin-1A-interacting protein 2 (Homo sapiens) (UniProt Q8NFQ8); assay: small molecules binding lysate-expressed LULL1 – cell lysate, human LULL1 lysate, 635/667 nm fluorescence, primary screen (AID 1092); conditions: small-molecule microarray, hLULL1 lysate binding, 635 nm fluorescence; higher = more signal;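 also: probe is lysate of COS7 cells overexpressing human LULL1; score merges per-feature 667 nm fluorescence with signal-to-noise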
[16] = optical density change of DRC41 E. coli – strain DRC41, OD650, 24 h, E. coli filamentation project, primary screen (AID 1093);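 also: MC1000 strain lacking acrAB efflux and sulA so SOS filamentation is blocked; test concentration not given here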; conditions: E. coli DRC41 growth, higher = more signal, called active from +8 up or from −8 down
[17] = probe aLefty2 binding to arrayed compounds – biochemical, biotinylated probe, 635/667 nm fluorescence, primary screen (AID 1094); conditions: small-molecule microarray, higher = more signal;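 also: score merges spot fluorescence near 667 nm with spot signal-to-noise ratio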
[18] = test system: Noggin (protein binding on small-molecule microarray); assay: small molecules binding Noggin protein – biochemical, 635/667 nm fluorescence, primary screen (AID 1095); conditions: 635 nm fluorescence, higher = more signal;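 also: score merges 667 nm feature fluorescence with signal to noise over triplicate slides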
[19] = molecular target: Neurogenic locus notch homolog protein 3 (Homo sapiens) (UniProt Q9UM47); assay: small molecules binding NOTCH3 protein – biochemical, 635/667 nm fluorescence, primary screen (AID 1096); conditions: small-molecule microarray, 635 nm fluorescence, higher = more signal
Sequence of Neurogenic locus notch homolog protein 3 (Homo sapiens) (Q9UM47 whole entry, looked up): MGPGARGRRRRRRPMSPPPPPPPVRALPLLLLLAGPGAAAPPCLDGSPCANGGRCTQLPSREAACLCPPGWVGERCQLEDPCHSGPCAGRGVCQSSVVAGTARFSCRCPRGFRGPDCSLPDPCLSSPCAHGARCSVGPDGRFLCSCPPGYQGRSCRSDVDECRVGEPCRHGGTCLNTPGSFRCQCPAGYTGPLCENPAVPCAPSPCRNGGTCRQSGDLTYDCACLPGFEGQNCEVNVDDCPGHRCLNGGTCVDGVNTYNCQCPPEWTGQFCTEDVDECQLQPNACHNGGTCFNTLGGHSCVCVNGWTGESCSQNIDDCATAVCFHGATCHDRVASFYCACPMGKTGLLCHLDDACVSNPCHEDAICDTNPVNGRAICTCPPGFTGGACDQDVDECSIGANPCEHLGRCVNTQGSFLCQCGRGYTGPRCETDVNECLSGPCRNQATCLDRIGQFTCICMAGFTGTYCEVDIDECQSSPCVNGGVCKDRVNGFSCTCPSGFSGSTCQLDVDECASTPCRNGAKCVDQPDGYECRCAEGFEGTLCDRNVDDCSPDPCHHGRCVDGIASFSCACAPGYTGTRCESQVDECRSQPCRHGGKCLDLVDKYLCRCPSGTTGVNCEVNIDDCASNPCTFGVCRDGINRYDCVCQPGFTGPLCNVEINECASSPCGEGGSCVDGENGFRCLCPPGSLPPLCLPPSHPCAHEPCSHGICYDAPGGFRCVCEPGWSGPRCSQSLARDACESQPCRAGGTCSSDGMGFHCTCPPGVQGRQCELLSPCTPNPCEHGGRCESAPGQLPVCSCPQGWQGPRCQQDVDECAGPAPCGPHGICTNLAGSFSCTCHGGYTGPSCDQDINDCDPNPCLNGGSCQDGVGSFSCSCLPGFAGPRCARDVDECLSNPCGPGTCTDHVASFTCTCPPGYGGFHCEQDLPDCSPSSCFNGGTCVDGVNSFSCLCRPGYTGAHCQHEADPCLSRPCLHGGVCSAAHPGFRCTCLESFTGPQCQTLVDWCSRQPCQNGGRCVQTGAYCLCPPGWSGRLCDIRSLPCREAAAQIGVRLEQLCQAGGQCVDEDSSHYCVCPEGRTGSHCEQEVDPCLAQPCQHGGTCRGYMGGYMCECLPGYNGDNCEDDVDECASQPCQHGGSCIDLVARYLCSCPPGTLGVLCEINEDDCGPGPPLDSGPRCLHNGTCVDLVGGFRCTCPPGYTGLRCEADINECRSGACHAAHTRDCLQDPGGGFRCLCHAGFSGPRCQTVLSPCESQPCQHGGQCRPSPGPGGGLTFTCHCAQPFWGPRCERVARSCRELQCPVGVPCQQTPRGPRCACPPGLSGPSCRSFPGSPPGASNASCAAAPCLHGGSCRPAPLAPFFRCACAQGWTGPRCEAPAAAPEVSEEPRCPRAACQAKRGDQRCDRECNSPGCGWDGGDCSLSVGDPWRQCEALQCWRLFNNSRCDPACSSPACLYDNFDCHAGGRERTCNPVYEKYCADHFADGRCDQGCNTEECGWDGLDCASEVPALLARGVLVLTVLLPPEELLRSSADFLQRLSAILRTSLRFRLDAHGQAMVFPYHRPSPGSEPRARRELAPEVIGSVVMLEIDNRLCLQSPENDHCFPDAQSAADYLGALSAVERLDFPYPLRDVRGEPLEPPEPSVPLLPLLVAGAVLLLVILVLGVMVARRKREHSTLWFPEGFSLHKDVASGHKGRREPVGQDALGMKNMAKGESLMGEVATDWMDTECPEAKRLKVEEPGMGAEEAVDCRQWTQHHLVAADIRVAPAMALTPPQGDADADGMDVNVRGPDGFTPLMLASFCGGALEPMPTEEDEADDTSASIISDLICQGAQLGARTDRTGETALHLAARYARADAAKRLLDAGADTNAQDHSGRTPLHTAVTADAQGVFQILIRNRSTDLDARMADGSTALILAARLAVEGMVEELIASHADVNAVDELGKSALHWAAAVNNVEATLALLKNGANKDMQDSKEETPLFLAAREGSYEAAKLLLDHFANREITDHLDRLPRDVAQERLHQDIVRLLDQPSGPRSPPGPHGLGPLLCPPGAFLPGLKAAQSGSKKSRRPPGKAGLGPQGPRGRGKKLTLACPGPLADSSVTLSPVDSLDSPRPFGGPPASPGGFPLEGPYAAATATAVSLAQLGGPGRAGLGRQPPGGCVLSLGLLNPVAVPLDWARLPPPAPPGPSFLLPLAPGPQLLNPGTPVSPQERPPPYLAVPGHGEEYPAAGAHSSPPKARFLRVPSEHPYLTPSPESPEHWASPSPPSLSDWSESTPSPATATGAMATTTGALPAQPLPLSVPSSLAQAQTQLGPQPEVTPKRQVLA

[20] = probe aEGFR binding to arrayed compounds – biochemical, biotinylated probe, 635/667 nm fluorescence, primary screen (AID 1097); conditions: small-molecule microarray, higher = more signal;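 also: probe is a biotinylated anti-EGFR antibody binding compounds printed on slides; score combines fluorescence near 667 nm and signal to noise of each spot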

SMILES	composite z-score [1]	composite z-score [2]	composite z-score [3]	composite z-score [4]	composite z-score [5]	composite z-score [6]	composite z-score [7]	z-score [8]	composite z-score [9]	composite z-score [10]	composite z-score [11]	z-score [12]	z-score [13]	z-score [14]	composite z-score [15]	z-score [16]	composite z-score [17]	composite z-score [18]	composite z-score [19]	composite z-score [20]
N#Cc1ccc(-c2cccc(=O)o2)cc1	-0.5	0.316	-0.103	0.248	0.601	0.114	0.678	0.563 (inactive)	0.445	-0.166	1	-0.24 (inactive)	-0.537 (inactive)	0.805 (inactive)	0.552	-0.675 (inactive)	-0.212	0.671	0.718	-0.0794
C=CCN1Cc2ccccc2[C@H]2OC(c3ccc(OCCCO)cc3)=N[C@@]2(CCS(=O)(=O)c2ccccc2)C1=O	1.14	0.852	0.0814	0.201	1.47	1.61	1.35	-0.908 (inactive)	0.932	-0.226	1.55	0.601 (inactive)	0.546 (inactive)	5.35 (inactive)	2.29	0.557 (inactive)	0.319	1.33	1.05	0.124
[N-]=[N+]=Nc1ccccc1C[C@@]1(C(=O)NCC(O)CO)N=C(c2ccc(OCCCO)cc2)O[C@@H]1c1ccccc1 (stereo not given in full)	0.134	-0.243	-0.073	0.165	0.513	0.706	1.1	-2.46 (inactive)	0.146	-0.0994	0.376	-0.558 (inactive)	-1.09 (inactive)	-1.31 (inactive)	2.81	0.883 (inactive)	-0.0021	-0.264	-0.405	-0.151
CCOC(=O)C1=CC[C@@H](c2ccc(OC)cc2)N(S(=O)(=O)c2ccc(C)cc2)[C@H]1CC	-0.295	0.495	-0.067	0.398	1.66	1.13	1.11	-3.47 (inactive)	1.14	-0.0645	1.56	-1.48 (inactive)	0.971 (inactive)	0.879 (inactive)	3.05	0.66 (inactive)	0.0319	0.0635	1.08	-0.0157
N#Cc1ccc(C(O)C2C=CC3C(=O)NC(=O)C3N2Nc2ccc(Cl)cc2Cl)cc1 (stereo not given)	-0.0161	-0.0803	-0.101	0.116	1.45	1.82	0.649	1.79 (inactive)	0.119	-0.146	0.156	-2.93 (inactive)	-0.615 (inactive)	0.448 (inactive)	3.39	-0.343 (inactive)	0.103	-0.185	0.559	-0.0594
Cc1ccc(S[C@]2(C(=O)NCC(F)(F)F)CC(=O)N(Cc3ccccc3C(F)(F)F)[C@@H]2c2ccc(CO)cc2)cc1	0.953	-0.0728	-0.1	-0.0379	-1.14	-0.401	0.573	-1.82 (inactive)	-0.606	-0.191	0.895	-0.837 (inactive)	0.0848 (inactive)	-0.203 (inactive)	1.67	-0.254 (inactive)	0.145	-0.872	-0.462	-0.0416
Cc1ccc(S[C@]2(C(=O)NCc3ccccc3)CC(=O)N(Cc3ccccc3C(F)(F)F)[C@@H]2c2ccc(CO)cc2)cc1	0.563	-0.355	-0.105	-0.659	-1.44	0.642	-1.08	-1.92 (inactive)	-0.633	-0.204	0.884	-1.61 (inactive)	0.447 (inactive)	-0.417 (inactive)	1.05	0.837 (inactive)	-0.154	-1.16	-0.64	-0.272
CN1C(=O)[C@@H]2[C@@H](CC(COc3ccccc3)=C3[C@@H](CCc4ccccc4)OB(O)C[C@@H]32)C1=O	-0.124	0.275	-0.0415	0.121	0.371	0.445	0.56	-0.799 (inactive)	0.0157	-0.0994	0.359	-0.973 (inactive)	-0.793 (inactive)	-0.862 (inactive)	0.384	-0.372 (inactive)	-0.205	0.231	-0.138	-0.15
C[N+](C)(C)CCCCNC(=O)[C@H]1C[C@H]2C(=O)N[C@@H](Cc3ccccc3)C(=O)N2[C@H]1c1cccc(OCCO)c1	-0.397	1.29	-0.0375	1.21	0.641	1.06	1.36	2.28 (inactive)	0.435	0.0373	0.982	-0.0304 (inactive)	0.351 (inactive)	-1.82 (inactive)	1.99	0.0648 (inactive)	0.0899	1.88	1.02	0.256
O=C(O)[C@H](Cc1ccccc1)n1cc(C2(O)CCCCC2)nn1	-0.44	0.444	-0.103	0.262	-0.0666	0.0741	0.993	1.64 (inactive)	0.163	-0.0645	0.499	-0.418 (inactive)	0.255 (inactive)	-0.444 (inactive)	1.71	-1.15 (inactive)	-0.137	0.392	0.541	-0.0211
CC(C)=CCCC=C(C)C(O)C1C=CC2C(=O)N(c3ccccc3)C(=O)C2N1Nc1ccc(C#N)cc1 (stereo not given)	0.314	0.146	0.126	0.178	1.51	1.93	1.23	-1.36 (inactive)	0.257	-0.382	1.38	-1.67 (inactive)	0.0768 (inactive)	2.31 (inactive)	3.3	-1.24 (inactive)	-0.152	0.0542	1.01	-0.0828
[N-]=[N+]=Nc1ccccc1[C@@H]1OC(c2ccc(OCCCO)cc2)=N[C@]1(Cc1ccccc1)C(=O)NCCN1CCOCC1	-0.0258	2.32	-0.001	0.916	1.21	-0.238	1.33	-0.906 (inactive)	1.26	0.24	0.547	-0.312 (inactive)	-1.36 (inactive)	0.152 (inactive)	3.51	0.382 (inactive)	0.0787	0.762	1.09	-0.0106
CCCC=C(CCC)[C@@H](NC(=O)c1ccc(C(F)(F)F)cc1)c1ccc(C(F)(F)F)cc1	0.625	0.629	0.171	0.669	1.57	1.82	0.588	-4.76 (inactive)	1.04	-0.0965	1.41	1.13 (inactive)	1.17 (inactive)	1.23 (inactive)	3.26	-0.35 (inactive)	0.315	-0.0005	1.11	0.208
NC(=O)N1C(=O)C2C(C1=O)C1C=C(CCCO)C2C(c2ccc(CN3CCCC3)cc2)N1Cc1sc2ccccc2c1Cl (stereo not given)	-0.161	0.224	-0.0867	0.0718	0.0517	0.0965	0.834	-0.824 (inactive)	-0.835	-0.323	0.634	-0.75 (inactive)	-0.399 (inactive)	-1.27 (inactive)	1.97	0.465 (inactive)	-0.208	-0.275	-0.348	-0.112
CCCCCC1=C2CNC(CC(C)C)(C(=O)OC)C=C2C(C)C1=O (stereo not given)	1.08	-0.176	0.185	0.0051	0.122	1.01	0.568	0.51 (inactive)	0.404	3.31	1.51	0.298 (inactive)	0.421 (inactive)	0.22 (inactive)	2.87	-0.415 (inactive)	0.0887	-0.272	0.225	-0.126
COCCOC(=O)N1C(=O)[C@@]2(c3cc(C#CCCO)ccc31)[C@H](c1ccc(OCCO)cc1)N1[C@H](c3ccccc3)[C@H](c3ccccc3)OC(=O)[C@H]1[C@@H]2C(=O)N1CCCCCCC1	3.17	1.15	0.487	1.08	1.37	1.65	1.16	0.278 (inactive)	2.65	3.2	1.54	0.869 (inactive)	0.277 (inactive)	3.69 (inactive)	2.82	-0.405 (inactive)	1.62	1.49	1.04	0.611
CC(C)(C)N1CC=CC23O[C@@H]4/C=C\CCCOC(=O)C4[C@H]2C(=O)N(CCCCCO)[C@@H]3C1=O (stereo not given in full)	1.26	-0.406	-0.227	-0.668	-0.545	-0.229	-0.448	-0.106 (inactive)	-1.09	0.176	-0.981	-0.143 (inactive)	0.0289 (inactive)	-0.635 (inactive)	0.389	-0.938 (inactive)	-0.114	-1.48	-0.457	-0.289
CCOC(=O)C[C@H]1[C@H](OC(=O)c2cc3ccccc3oc2=O)[C@@H](NC(=O)CC(C)C)c2cc(OCCCO)ccc2N1C(=O)Cc1ccc(OC)cc1	-0.699	-0.115	-0.114	0.499	0.508	0.324	0.49	-0.509 (inactive)	0.479	-0.201	1.14	-0.238 (inactive)	-0.462 (inactive)	0.052 (inactive)	1.3	-0.479 (inactive)	-0.165	0.322	0.924	-0.0973
C=CCNC(=O)[C@H]1[C@@H]2C(=O)O[C@@H](c3ccccc3)[C@@H](c3ccccc3)N2[C@@H](c2ccc(OCCO)cc2)[C@]12C(=O)Nc1ccccc12	-0.0085	0.586	0.083	0.331	-0.353	1.65	1.13	-2.89 (inactive)	-0.189	-0.613	1.18	1.24 (inactive)	0.259 (inactive)	2.84 (inactive)	3.36	1.35 (inactive)	-0.0785	0.167	0.457	-0.194
C=C(COC)C(=O)CC[C@@H](OC(=O)c1ccccc1-c1ccccc1C(=O)O)c1ccc(OCCO)cc1	-0.209	0.487	-0.132	-0.252	-0.638	-0.335	0.685	2.6 (inactive)	-0.0463	-0.0994	1.39	-0.656 (inactive)	-0.943 (inactive)	-0.856 (inactive)	0.886	0.315 (inactive)	-0.0341	1.26	0.505	-0.139
